Z-score and composite z-score data for 18 molecules are collected here from PubChem BioAssay.

SMILES strings stand for the structures. Calls of active or inactive are those of the source. Unless noted, how the calls were made is not given here.

Assay [1] can be described thus: HepG2 liver cancer cell viability effects, profiling panel, resazurin fluorescence, 24 h, PK04 Diversity Set (AID 1172). Further: test concentration not given here. The settings on record: higher = more signal.
The nature of assay [2]: basal S. cerevisiae growth modulation, no modifier, primary screen, OD600, strain BY4716, 24 h, basal condition (AID 1173). Particulars: OD600, 24 h, higher = more signal, called active from +8 up or from −8 down.
The nature of assay [3]: MM1S myeloma cell viability, profiling panel, resazurin fluorescence, basal, 24 h, PK04 Diversity Set (AID 1174).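 Further: MM1S multiple myeloma cell line; test concentration not given here.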 Particulars: higher = more signal, called active from +8 up or from −8 down.
The target of assay [4] is Dihydroorotate dehydrogenase (quinone), mitochondrial (Plasmodium falciparum (isolate 3D7)) (UniProt Q08210). Description: PfDHODH enzyme inhibitors, primary screen, biochemical, C-terminal His tag, absorbance 600 nm (AID 1175).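 Further: recombinant parasite enzyme with a five histidine tag at its C terminus; test concentration not given here.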 Particulars: DCIP absorbance 600 nm, higher = more signal, called active from +8 up or from −8 down.
Dihydroorotate dehydrogenase (quinone), mitochondrial (Plasmodium falciparum (isolate 3D7)), sequence (Q08210 whole entry, looked up): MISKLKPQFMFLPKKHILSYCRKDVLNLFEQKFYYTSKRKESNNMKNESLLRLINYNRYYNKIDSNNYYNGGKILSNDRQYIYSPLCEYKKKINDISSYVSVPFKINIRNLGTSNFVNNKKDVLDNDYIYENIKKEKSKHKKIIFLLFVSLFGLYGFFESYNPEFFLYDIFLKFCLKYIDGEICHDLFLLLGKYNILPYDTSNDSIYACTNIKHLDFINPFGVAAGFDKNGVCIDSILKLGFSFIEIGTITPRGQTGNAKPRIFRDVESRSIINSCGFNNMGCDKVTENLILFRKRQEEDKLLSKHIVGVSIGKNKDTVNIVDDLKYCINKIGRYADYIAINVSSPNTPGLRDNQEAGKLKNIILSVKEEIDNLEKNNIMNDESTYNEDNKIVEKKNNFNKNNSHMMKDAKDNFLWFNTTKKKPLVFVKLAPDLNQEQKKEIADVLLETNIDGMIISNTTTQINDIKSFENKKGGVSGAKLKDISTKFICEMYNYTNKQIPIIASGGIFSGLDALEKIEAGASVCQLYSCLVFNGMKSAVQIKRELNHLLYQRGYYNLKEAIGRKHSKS
Assay [5] in a line: P. aeruginosa biofilm formation inhibitors, primary screen, strain PAO1, LB-PBS medium, absorbance 600 nm (AID 1176). Further: test concentration not given here. The settings on record: P. aeruginosa PAO1 growth/biofilm, A600, 12 h; higher = more signal.
Assay [6] in a line: S. cerevisiae RM11-1a growth modifiers, primary screen, strain RM11-1a, OD600, basal, 24 h (AID 1177).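 Further: cultures grown under basal conditions with no added stressor; test concentration not given here.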 Particulars: OD600, 24 h, higher = more signal, called active from +8 up or from −8 down.
A short description of assay [7]: E. coli acrAB mutant growth effects, primary screen, E. coli filamentation inducers, strain DRC39, OD650, 24 h (AID 1178).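 Further: growth measured as culture turbidity by optical density at 650 nm; test concentration not given here.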 The settings on record: higher = more signal, called active from +8 up or from −8 down.
Assay [8] is described as follows: E. coli acrAB mutant growth effects, primary screen, E. coli filamentation inducers, strain DRC39, OD650, 48 h (AID 1179).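 Further: screen aims at cell division blockers that make cells filament.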 Particulars: E. coli DRC39 delta-acrAB growth, higher = more signal, called active from +8 up or from −8 down.
A short description of assay [9]: RPMI8226 myeloma cell viability, profiling panel, resazurin fluorescence, basal, 24 h, PK04 Diversity Set (AID 1180).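 Further: RPMI8826 multiple myeloma cell line at 5000 cells per well; test concentration not given here.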 The settings on record: higher = more signal.
Assay [10] addresses E3 ubiquitin-protein ligase XIAP (Homo sapiens) (UniProt P98170). Description: XIAP binders, primary screen, biophysical, small-molecule microarray, fluorescence 635 nm (AID 1181).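 Further: score merges 667 nm emission and signal to noise over triplicate slides.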 Particulars: small-molecule microarray binding, higher = more signal.

E3 ubiquitin-protein ligase XIAP (Homo sapiens), sequence (P98170 whole entry, looked up): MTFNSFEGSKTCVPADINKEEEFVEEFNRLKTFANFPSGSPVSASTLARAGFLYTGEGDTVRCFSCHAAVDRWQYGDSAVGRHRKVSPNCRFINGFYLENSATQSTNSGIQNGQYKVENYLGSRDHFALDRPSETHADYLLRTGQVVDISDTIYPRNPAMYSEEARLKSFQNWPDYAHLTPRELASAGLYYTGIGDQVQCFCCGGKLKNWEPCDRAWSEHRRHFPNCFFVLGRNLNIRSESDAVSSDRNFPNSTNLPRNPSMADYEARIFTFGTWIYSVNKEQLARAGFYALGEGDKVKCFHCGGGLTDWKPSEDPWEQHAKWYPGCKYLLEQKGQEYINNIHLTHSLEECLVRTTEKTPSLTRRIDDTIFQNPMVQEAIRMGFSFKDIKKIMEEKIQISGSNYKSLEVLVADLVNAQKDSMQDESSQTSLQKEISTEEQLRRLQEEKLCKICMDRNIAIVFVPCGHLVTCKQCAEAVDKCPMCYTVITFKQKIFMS

`COc1ccc(COC(=O)NN=C2C[C@@H](O)[C@@H](O)[C@@H]3[C@@H]4C(=O)N(Cc5ccc6c(c5)OCO6)C(=O)[C@@H]4CC[C@@H]23)cc1`: the z-score in [1] was 0.466; in assay [2], -0.839 (inactive); in [3] it was 0.401 (inactive); in assay [5], 2.55 (inactive); in assay [6] it was -1.83 (inactive); in assay [7] it was -0.459 (inactive). Moreover, the z-score was -0.279 (inactive) in [8] and 1.24 in assay [9]. In addition, the composite z-score in assay [4] was -1.68 (inactive); in assay [10], -0.0792.
With `COc1ccccc1CN1C(=O)c2ccccc2[C@@]2(Cc3ccccc3N(C(C)C)C2=O)[C@@H]1c1ccc(CO)cc1`, the z-score was -0.643 in assay [1]; 0.439 (inactive) in assay [2]; -0.647 (inactive) in assay [3]; 0.376 (inactive) in assay [5]; -1.56 (inactive) in assay [6]; 0.549 (inactive) in assay [7]. In addition, the z-score in [8] was 1.14 (inactive); in [9] it was -0.457. In addition, the composite z-score in assay [4] was -3.28 (inactive); in [10], 0.161.
As for `CC(=O)OC[C@H]1O[C@H](CCON=C[C@@H](C)[C@H](OCc2ccccc2)C(C)C)C=C[C@@H]1OC(C)=O`, the z-score was -0.374 in assay [1]; 0.604 (inactive) in assay [2]; -0.81 (inactive) in assay [3]; 0.0039 (inactive) in assay [5]; -0.399 (inactive) in assay [6]; -0.983 (inactive) in [7]. In addition, the figures for the z-score in assay [8] and in assay [9] were -2.1 (inactive) and -0.429, respectively. Moreover, the composite z-score was -0.64 (inactive) in [4] and -0.215 in [10].
Turning to `CN1C(=O)C2C=CC(C(O)C(c3ccccc3)c3ccccc3)N(NC(=O)OC(C)(C)C)C2C1=O` (stereo not given), the z-score in assay [1] is -0.889; in assay [2] it was -4.58 (inactive); in assay [3] it was -0.861 (inactive); in assay [5] it was 0.791 (inactive); in assay [6], 0.225 (inactive); in [7], -0.963 (inactive). Further, the z-score was -0.577 (inactive) in [8] and -0.962 in assay [9]. For the same molecule, the composite z-score was -1.08 (inactive) in assay [4] and 0.497 in [10].
Consider `COc1ccc(O[C@@H]2[C@H](O)CO[C@H]2C=CC#Cc2ccccc2)cc1`, for which the z-score is 0.0873 in assay [1]; -0.274 (inactive) in assay [2]; -0.107 (inactive) in [3]; 0.578 (inactive) in [5]; 0.905 (inactive) in assay [6]; -0.01 (inactive) in assay [7]. For the same molecule, the values for the z-score in assay [8] and in [9] were -0.812 (inactive) and 0.268, respectively. In addition, the values for the composite z-score in assay [4] and in assay [10] were 0.18 (inactive) and 0.116, respectively.
For the molecule `CO[C@@H]1COC(=O)CC=C[C@@H](C)[C@@H]2C=C[C@@H](O)[C@@H](COC(=O)CC=C[C@H]1C)O2`, the z-score was 0.234 in [1]; -1.29 (inactive) in assay [2]; 0.604 (inactive) in assay [3]; 0.683 (inactive) in [5]; -2.03 (inactive) in assay [6]; -0.0072 (inactive) in assay [7]. Further, the values for the z-score in assay [8] and in assay [9] were -0.392 (inactive) and -0.501, respectively. Also, the figures for the composite z-score in assay [4] and in assay [10] were -1.34 (inactive) and 0.0304, respectively.
As to `COC(=O)C1=C(C)[C@@H](O)[C@@H](C)[C@H](c2c(OC)c(OC)c(C)c(OC)c2OC)O1`, the z-score was -0.359 in assay [1]; -0.195 (inactive) in [2]; -0.46 (inactive) in assay [3]; 0.368 (inactive) in [5]; 0.0467 (inactive) in [6]; 0.0595 (inactive) in assay [7]. Also, the z-score in assay [8] was -0.0569 (inactive); in [9] it was -0.529. Also, the composite z-score in [4] was -0.218 (inactive); in [10], 0.0101.
Take `C=CCC(OC(C)=O)[C@@H]1[C@@H](N(Cc2cc3ccccc3o2)C(=O)Cc2ccc(F)cc2)c2cc(OCCCO)ccc2N1C(=O)Cc1ccc(OC)cc1` (stereo not given in full): the z-score is 0.217 in assay [1]; -0.449 (inactive) in assay [2]; 0.301 (inactive) in assay [3]; 0.632 (inactive) in assay [5]; -0.711 (inactive) in assay [6]; -0.201 (inactive) in assay [7]. Besides, the values for the z-score in assay [8] and in assay [9] were -0.416 (inactive) and -0.115, respectively. For the same molecule, the composite z-score in [4] is -1.66 (inactive); in assay [10], 0.0769.
For `O=C1C[C@@H](O)[C@@H](O)[C@@H]2[C@@H]3C(=O)N(C4CCCCC4)C(=O)[C@@H]3CC[C@H]12`, the z-score in assay [1] was 0.513; in assay [2] it was 0.44 (inactive); in assay [3], -0.122 (inactive); in assay [5], -0.319 (inactive); in [6], -0.247 (inactive); in assay [7], -0.0543 (inactive). Also, the z-score in assay [8] was -0.292 (inactive); in assay [9], 0.288. The figures for the composite z-score in assay [4] and in assay [10] were 0.349 (inactive) and -0.0454, respectively.
In the case of `Cc1cc2c(nc1C)CCCN2CC(O)CN1CCN(C)CC1` (stereo not given), the z-score in assay [1] was -0.406; in assay [2], -0.428 (inactive); in assay [3], -0.709 (inactive); in assay [5] it was 1.02 (inactive); in [6], -0.185 (inactive); in assay [7] it was -0.233 (inactive). For the same molecule, the results for the z-score in assay [8] and in [9] were -0.125 (inactive) and -0.0252, respectively. The composite z-score was -1.14 (inactive) in assay [4] and 1.64 in assay [10].
`COCCOC(=O)N1C(=O)[C@@]2(c3cc(C#CC4(O)CCCCCC4)ccc31)[C@H](c1ccc(OCCO)cc1)N1[C@H](c3ccccc3)[C@H](c3ccccc3)OC(=O)[C@H]1[C@@H]2C(=O)NC[C@H](O)c1ccccc1`: the z-score was -0.259 in assay [1]; 0.685 (inactive) in [2]; -0.596 (inactive) in assay [3]; 1.91 (inactive) in [5]; 2.62 (inactive) in assay [6]; 0.393 (inactive) in assay [7]. The z-score in [8] was 0.0869 (inactive); in assay [9], 0.406. Moreover, the figures for the composite z-score in assay [4] and in [10] were 1.74 (inactive) and -0.16, respectively.
For the molecule `CC(C)CON=C1C[C@@H](O)[C@@H](O)[C@@H]2[C@@H]3C(=O)N(C[C@@H]4CCCO4)C(=O)[C@@H]3CC[C@H]12`, the z-score in assay [1] was 0.511; in assay [2] it was -0.138 (inactive); in assay [3] it was -0.594 (inactive); in [5] it was 0.884 (inactive); in assay [6], -0.776 (inactive); in assay [7] it was -0.353 (inactive). In addition, the z-score in assay [8] is 0.0723 (inactive); in [9], 0.139. Also, the composite z-score was -0.849 (inactive) in [4] and -0.174 in assay [10].
Take `CCOC(=O)C1=CCC(c2cc3ccccc3[nH]2)NC1` (stereo not given): the z-score in assay [1] was -0.309; in assay [2] it was -3.2 (inactive); in [3], -0.79 (inactive); in assay [5], 0.0083 (inactive); in assay [6], -0.194 (inactive); in [7], -0.303 (inactive). Further, the z-score in [8] was -0.391 (inactive); in [9] it was -0.613. The composite z-score was -0.0148 (inactive) in assay [4] and 0.0418 in assay [10].
Consider `COC(=O)[C@@H]1CC[C@H](C)[C@@H](c2ccc(C)cc2)N1C(=O)c1ccc(C=NOC[C@@H](O)COCc2ccco2)cc1`, for which the z-score is -0.609 in [1]; -0.346 (inactive) in assay [2]; -1.06 (inactive) in assay [3]; 0.147 (inactive) in assay [5]; 0.0787 (inactive) in [6]; 0.462 (inactive) in assay [7]. The z-score in assay [8] is 0.663 (inactive); in [9], -1.49. Besides, the composite z-score in assay [4] was 0.13 (inactive); in [10], -0.0891.
Regarding `CC[C@@H](c1ccccc1)n1c(=O)n2n(c1=O)[C@H]1[C@H](O)[C@@H]3O[C@@H]3C(=NOCC=C(C)CCC=C(C)C)[C@H]1CC2`, the z-score is -0.301 in assay [1]; 0.11 (inactive) in assay [2]; -0.16 (inactive) in assay [3]; -0.261 (inactive) in assay [5]; 1.01 (inactive) in assay [6]; -0.271 (inactive) in assay [7]. Besides, the z-score in assay [8] was -1.98 (inactive); in assay [9], -0.451. For the same molecule, the composite z-score in [4] is 0.0031 (inactive); in assay [10] it was -0.141.
`COCCCNC(=O)[C@@]1(Sc2ccc(C)cc2)CC(=O)N(Cc2ccccc2)[C@@H]1c1ccc(CO)cc1I`: the z-score is 0.121 in [1]; -3.62 (inactive) in [2]; -2.46 (inactive) in assay [3]; -0.549 (inactive) in [5]; -1.02 (inactive) in assay [6]; 0.283 (inactive) in assay [7]. For the same molecule, the z-score in assay [8] is 0.264 (inactive); in assay [9], -1.78. Further, the composite z-score is -0.666 (inactive) in assay [4] and 0.106 in [10].
Take `O=C1C[C@]2(c3ccc([N+](=O)[O-])cc3)C(=O)N(CCN3CCOCC3)c3cc(CO)ccc3[C@H]2N1CC12CC3CC(CC(C3)C1)C2`: the z-score in assay [1] is -0.0113; in [2], -0.0207 (inactive); in assay [3], 0.639 (inactive); in [5], 0.277 (inactive); in assay [6] it was -0.028 (inactive); in [7], 0.577 (inactive). The results for the z-score in [8] and in assay [9] were -0.0127 (inactive) and -0.391, respectively. Also, the composite z-score in assay [4] is -6.92 (inactive); in assay [10], 0.476.
On to `CO[C@@H]1COC(=O)[C@@H]2CCCN2C(=O)[C@@H](C)COC(=O)[C@H](COCc2ccccc2)NC(=O)CC=C[C@H]1C`, for which the z-score is -0.327 in [1]; 0.185 (inactive) in [2]; -0.722 (inactive) in [3]; -0.455 (inactive) in assay [5]; 0.549 (inactive) in assay [6]; -0.489 (inactive) in assay [7]. For the same molecule, the results for the z-score in assay [8] and in assay [9] were -1.98 (inactive) and -0.228, respectively. Further, the composite z-score was -0.241 (inactive) in assay [4] and -0.153 in [10].
